Screening results from PubChem BioAssay.
GPR151 ag – activators of human GPR151; Q8TDV0; PathHunter beta-arrestin GPR151 cells, luminescence; activation, % at 11.2 µM; 650,000 tested, 1% active; AID 1508602; in the data active = activation above about 4.9%;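 also: 0% = median of compound wells and 100% = cells with positive control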
MITF inh – human MITF inhibition, primary screen. O75030. AlphaScreen MITF homodimerization, bead proximity signal. inhibition, % at 2.6 µM. 650,000 tested, 0.91% active. AID 1259374; in the data active = inhibition above about 50%;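 also: 0% = vehicle wells with protein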
TEAD-YAP block – TEAD-YAP interaction inhibition; HEK-TIYL cells, TEAD-Gal4/YAP UAS-luciferase luminescence; inhibition, % at 9.12 µM; 640,000 tested, 1.4% active; in the data active = inhibition above about 32%;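 also: 0% = median of test compound wells and 100% = reference inhibitor wells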
FBW7 act – human FBW7 E3 ligase activation, primary screen; Q969H0; AlphaScreen FBW7–phospho-cyclin E peptide binding, activator screen; normalized activity (activation), % at 26.1 µM; 650,000 tested, 0.13% active; AID 1259310; in the data active = normalized activity above about 1.9%;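 also: purified mutant Fbw7 with reduced substrate affinity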
Target sequence (Q969H0 whole entry, looked up): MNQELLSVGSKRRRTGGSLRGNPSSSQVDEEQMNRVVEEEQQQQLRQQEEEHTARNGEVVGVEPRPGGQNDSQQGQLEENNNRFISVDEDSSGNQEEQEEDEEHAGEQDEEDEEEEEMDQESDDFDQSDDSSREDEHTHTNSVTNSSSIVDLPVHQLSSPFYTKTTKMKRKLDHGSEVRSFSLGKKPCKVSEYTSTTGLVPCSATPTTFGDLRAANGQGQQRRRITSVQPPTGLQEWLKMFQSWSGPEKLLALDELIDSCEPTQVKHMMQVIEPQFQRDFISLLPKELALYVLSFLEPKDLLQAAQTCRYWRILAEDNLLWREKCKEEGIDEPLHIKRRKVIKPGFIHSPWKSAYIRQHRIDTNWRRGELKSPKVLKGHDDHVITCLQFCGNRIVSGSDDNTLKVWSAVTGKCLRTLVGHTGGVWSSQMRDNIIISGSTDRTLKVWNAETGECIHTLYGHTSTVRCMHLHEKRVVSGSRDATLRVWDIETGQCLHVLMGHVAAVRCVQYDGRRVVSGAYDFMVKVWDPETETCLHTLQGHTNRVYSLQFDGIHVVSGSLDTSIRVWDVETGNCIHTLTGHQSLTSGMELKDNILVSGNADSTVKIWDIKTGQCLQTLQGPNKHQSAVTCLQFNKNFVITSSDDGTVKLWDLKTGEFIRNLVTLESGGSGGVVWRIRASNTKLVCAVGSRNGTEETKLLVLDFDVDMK
MITF inh conf – confirmation of human MITF inhibitors | shares compounds with MITF inh | AlphaScreen MITF homodimerization, biotin/His-MITF beads | inhibition, % at 2.6 µM | 4,700 tested, 16% active | AID 1259372;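 active = inhibition above a cutoff derived from the DMSO control wells, cut at about 28% in these data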;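 also: 0% = MITF dimer wells with DMSO only; inhibitors lower the bead chemiluminescence by keeping MITF from dimerizing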
AlphaScreen DR – AlphaScreen optical interference, dose response counter-screen | IC50, µM | 480 tested, 6% active | AlphaScreen optical interference counterscreen, cell-free | shares compounds with MITF inh; call rule not given here
AS interf ctr – optically interferes with AlphaScreen signal; AID 1259376; inhibition, % at 2.6 µM; LysRS AlphaScreen counterscreen, signal interference, triplicate; shares compounds with MITF inh; 4,700 tested, 7.6% active;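 active = inhibition above a cutoff derived from the DMSO control wells, cut at about 30% in these data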
The depositor's hits bear a star; / = not tested or not shown. The list is not random: actives were taken first. Their share in the collection is about 3.5%.

SMILES	GPR151 ag	MITF inh	TEAD-YAP block	FBW7 act	MITF inh conf	AS interf ctr	others
O=C(NC1CCCCC1)N1CCN2C(=O)[C@@H]3CCCN3C(=O)[C@H]2C1	1	82*	8	0	71*	-12	AlphaScreen DR=>6.5
CCOc1ccccc1CN1CCN(C2CCCC2)CC1CCO (configuration not stated)	1	3	-4	0	/	/
COc1ccc(Cl)cc1C(=O)NNC(=O)COc1ccc2c(C)cc(=O)oc2c1	2	64*	-2	0	-10	-3
COc1cccc(C(C[N+](=O)[O-])c2c[nH]c3ccccc23)c1OC (configuration not stated)	2	-5	14	0	/	/
CCN1CCN(CCCCOc2ccc(CCC(C)=O)cc2)CC1	-1	66*	-6	0	10	19
COc1ccc(CNC(=O)N2CCC(Cn3cnc4ccccc43)CC2)cc1	0	58*	5	0	8	17
Cc1ccc(Nc2nc(NCCN3CCOCC3)nc3nccnc23)cc1C	-2	61*	-8	1	-7	-4
Cc1ccccc1CN1CCN(C2CCCC(C)C2)CC1 (configuration not stated)	-1	76*	-6	0	-15	4
CCOC(=O)C1=C(C)N=c2s/c(=C/c3ccc(N(CC)CC)cc3)c(=O)n2C1c1cccs1 (configuration not stated)	0	5	7	0	/	/
CCNC(=O)N1CCC2(CC1)OCc1cc(OC)ccc1O2	1	9	3	0	/	/
CC1CCCN(C(=O)Cn2nc(Cc3cccnc3)c3ccccc3c2=O)C1 (configuration not stated)	0	3	3	0	/	/
O=C(Nc1ccccc1F)N1CCN(c2nc(-c3ccc(Cl)cc3)cs2)CC1	3	3	6	0	/	/
Cc1cc(Cl)n(-c2ccc([N+](=O)[O-])cc2)n1	-1	4	7	0	/	/
O=[N+]([O-])c1ccc(C(O)C(CO)NCc2ccc(Cl)c(Cl)c2)cc1 (configuration not stated)	0	26	-10	0	/	/
O=C(Nc1nc2ccc(Cl)cc2s1)c1cccc(Oc2ccccc2)c1	1	74*	-1	0	1	7
COc1cccc(NC(=O)C(=O)N/N=C/c2ccc(C)c(C)c2)c1	-2	21	-40	0	/	/
Cc1ccc(OCCCCN2CCNCC2)c(Br)c1	3	56*	-18	0	21	20
O=C(O)CN1C(=O)/C(=C/c2ccc(SCc3ccco3)o2)SC1=S	1	40	2	-1	/	/
Cc1[nH]n(-c2ncc(C(=O)O)c(=O)[nH]2)c(=O)c1Cc1ccccc1	1	83*	0	0	64*	95*
COc1ccc(OC)c(NC2CCCCC2OC)c1 (configuration not stated)	0	82*	21	0	16	24
COc1ccc2nc(NC(=O)c3sc4nc(C)[nH]c(=O)c4c3C)sc2c1	0	13	5	0	/	/
CCOC(=O)C1CCN(Cc2cn[nH]c2-c2ccccc2)CC1	-1	55*	-2	0	-14	11
O=C(Cc1ccc(Br)cc1)NNC(=O)Nc1ccc([N+](=O)[O-])cc1	1	11	7	0	/	/
COC(=O)c1cn(NC(=O)c2cccnc2Cl)c(=O)c2ccccc12	-1	0	-2	0	/	/
COc1ccccc1NC(=O)CNCCCN1CCOCC1	4	61*	-4	0	7	9
SMILES	GPR151 ag	MITF inh	TEAD-YAP block	FBW7 act	MITF inh conf	AS interf ctr	others
CC1=C(C(=O)Nc2ccccc2C)C(c2cccs2)C(C#N)=C(SCC(=O)Nc2ccccc2C)N1 (configuration not stated)	-1	1	3	0	/	/
O=C(/C=C/c1ccc([N+](=O)[O-])cc1)N1CCCc2ccccc21	1	28	-7	0	/	/
COc1ccc(CN2CCN(Cc3ccc(OC)c(OC)c3)CC2)c(OC)c1	1	66*	1	0	10	6
CCN(CC)Cc1cccc2cccnc12	0	15	3	0	/	/
CCC(=O)Nc1ccc(C(=O)Nc2cccc(NC(C)=O)c2)cc1	0	8	-6	1	/	/
Cc1cc(Cl)c(OCCN2CCN(C)CC2)c(Br)c1	2	55*	-6	0	1	6
S=C(NC1CCCCC1)N1CCN(Cc2ccco2)CC1	3	-21	-16	0	/	/
Oc1ccc(CNc2ccccc2F)c2cccnc12	-1	68*	2	-1	70*	100*
CCc1ccc(-c2cc(C(=O)Nc3cc(C(=O)OC)cc(C(=O)OC)c3)c3ccccc3n2)cc1	-1	53*	4	0	3	10
O=C(Nc1cccnc1)c1cc2n(n1)C(C(F)(F)F)CC(c1ccc(Br)cc1)N2 (configuration not stated)	-1	3	-5	0	/	/
CN1CCN(CCOCCOc2ccc(Cl)cc2C(C)(C)C)CC1	2	68*	2	0	16	33*
O=S(=O)(c1ccc2ccccc2c1)N1CCN(Cc2ccccc2C(F)(F)F)CC1	1	11	-5	0	/	/
COc1ccccc1NC(=S)N(CCN(C)C)C(C)c1ccccn1 (configuration not stated)	0	66*	0	0	-50	100*
COc1cc(CN2CCN(Cc3ccccc3F)CC2)cc(OC)c1O	-1	1	6	0	/	/
Cn1c(SCC(=O)NCc2cccs2)nnc1-c1cccs1	-1	8	10	0	/	/
N#CCCNc1cc(-c2cccc(C(F)(F)F)c2)nc(-c2cccnc2)n1	0	104*	4	0	1	11
CCCCC(=O)Nc1sc2c(c1C(N)=O)CC(C)CC2 (configuration not stated)	1	1	-21	0	/	/
COc1ccccc1NC(=S)NCCCn1ccnc1	1	79*	6	0	-1	2
O=C(c1ccc(Cn2ccnc2)cc1)N1CCN(Cc2nc3ccccc3[nH]2)CC1	-1	87*	-3	0	4	14
CS(=O)(=O)N(CC(=O)Nc1cccc(F)c1)c1ccc2c(c1)OCO2	2	64*	0	0	-1	-3
Cc1cc(=O)n(C)c(=O)n1CCCCCCN1CCOCC1	0	55*	2	0	1	4
COc1ccc(OC)c(CN2CCN(Cc3ccccc3[N+](=O)[O-])CC2)c1	0	77*	5	-1	7	16
Cc1ccc2oc(=O)c3cnn(CC(=O)N4C(C)CCCC4C)c3c2c1 (configuration not stated)	1	5	-1	0	/	/
CCOc1ccc(CN2CCN(Cc3ccc(OC)c(OCc4ccccc4)c3)CC2)cc1	1	69*	16	0	-10	5
O=C1OC(c2ccc(-c3ccccc3)cc2)=N/C1=C/c1ccc([N+](=O)[O-])cc1	2	9	8	0	/	/
OCCC1CCCCN1c1ccnc2c(-c3ccc(CO)cc3)cnn12 (configuration not stated)	0	-1	-27	0	/	/
Cc1cc(C)c2oc(-c3cccc(NC(=O)c4cc(Br)ccc4I)c3)nc2c1	2	-10	0	0	/	/
OCCN1CCN(c2cc(-c3ccccc3F)nc(-c3ccccc3)n2)CC1	1	53*	7	0	16	13
